Hits are enriched below; roughly 2.5% of the tested compounds scored in any of these assays.
ANO1 block: blocks the mouse calcium-activated chloride channel TMEM16A; Q8BHY3; HEK293 TMEM16A/YFP iodide influx fluorescence, ionomycin; normalized B-score (activity score, 25-100; higher = stronger inhibition) at 10 µM; 310,000 compounds, 1.2% hits; AID 588511;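 active = ratio plate-corrected score three or more library SD toward inhibition, starting fluorescence score within five deviations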;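 note: score derived from kinetic fluorescence span divided by baseline fluorescence per well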
PKA-R1A act: activates the PKA-R1A holoenzyme complex | P00514+P68181 | PKA-R1A dissociation, Cy5-IP20 fluorescence polarization; scaled: DMSO 0%, 113 µM cGMP 100% | activation, % at 11.4 µM | 340,000 compounds, 0.083% hits | AID 504707;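 active = percent activation above the mean of all tested compounds plus 3 SD, cut at about 19% in these data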;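 note: higher means more PKAc released from R1A so a rise in polarization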
ANO1 activ: activators or potentiators of mouse TMEM16A chloride channel | 340,000 compounds, 0.3% hits | AID 623877 | B-score at 10 µM | HEK293 TMEM16A/YFP-H148Q/I152L, iodide quench fluorescence; hits give low values;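 active = fluorescence-ratio B-score plate-corrected deviation score at least 3 library SD below zero, with starting fluorescence score within 5 deviations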;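 note: channel opened by trigger with iodide after compound preincubation; score built on the fluorescence ratio of max minus min over baseline; more negative score means more quench and so TMEM16A activation or potentiation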
PKA-R2B activ: PKA-R2B complex activation; P22694+P31323; activation, % at 11.4 µM; 340,000 compounds, 0.079% hits; PKA-R2B holoenzyme dissociation, Cy5-IP20 fluorescence polarization; R2B truncated from residue 108, S112A mutant; 0% DMSO only, 100% 113 µM cGMP;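 active = activation above a cutoff set at the mean over all compounds plus 3 SD, cut at about 18% in these data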;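 note: higher means more holoenzyme dissociation and a rise in polarization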
CHT PAM: allosteric activators of human choline transporter CHT. 310,000 compounds, 0.49% hits. B-score at 10 µM. Q9GZV3. CHT-expressing cells, membrane potential dye, choline EC20; hits give high values; LV-AA mutant CHT in HEK293 cells;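 active = initial fluorescence not abnormally high and integrated response B-score, plate-corrected, over 3 SD above library mean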
Target sequence (Q9GZV3 whole entry, looked up): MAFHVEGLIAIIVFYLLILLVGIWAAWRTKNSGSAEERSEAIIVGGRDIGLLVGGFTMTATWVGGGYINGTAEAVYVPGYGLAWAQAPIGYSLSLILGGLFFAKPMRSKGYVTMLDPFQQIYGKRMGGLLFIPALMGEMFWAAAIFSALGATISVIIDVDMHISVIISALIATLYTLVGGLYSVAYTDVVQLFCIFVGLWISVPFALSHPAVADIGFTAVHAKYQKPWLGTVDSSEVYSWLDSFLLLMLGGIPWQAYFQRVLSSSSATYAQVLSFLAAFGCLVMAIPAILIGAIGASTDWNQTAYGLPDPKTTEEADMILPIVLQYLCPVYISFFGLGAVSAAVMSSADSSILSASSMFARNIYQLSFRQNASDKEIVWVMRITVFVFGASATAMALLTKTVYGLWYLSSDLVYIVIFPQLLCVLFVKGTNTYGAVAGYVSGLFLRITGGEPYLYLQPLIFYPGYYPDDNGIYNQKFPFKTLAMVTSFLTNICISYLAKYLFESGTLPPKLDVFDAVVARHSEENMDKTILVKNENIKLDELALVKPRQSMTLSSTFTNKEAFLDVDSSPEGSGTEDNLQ
CHT inh: human CHT choline transport inhibition; CHT-expressing cells, membrane potential dye, choline response; hits give low values; 310,000 compounds, 0.86% hits; Q9GZV3; B-score at 10 µM;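 active = B-score over 3 SD under the library average, and starting fluorescence ratio not unusually high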;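 note: choline stimulus applied at its EC90 after an EC20 pre-addition; B-score computed on integrated fluorescence ratio after choline addition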
CHT inh conf: confirmation of human choline transporter CHT inhibitors | shares compounds with CHT inh | CHT-expressing cells, choline membrane potential dye; LV-to-AA substituted CHT, HEK293 cells | CHT activity remaining % of control (hits give low values), % at 10 µM | 2,400 compounds, 70% hits | AID 493221;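 active = choline transporter activity left, mean of duplicates at 10 µM, below buffer-only control mean minus 3 SD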;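 note: depolarization triggered by choline at its EC90 following an EC20 pre-addition; 0% = hemicholinium-3 full block and 100% = buffer-only control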
HEK293 CHT ctr: activity in parental HEK293 cells lacking CHT; shares compounds with CHT inh; membrane potential dye, choline response; active = decrease or increase beyond buffer ±3SD; membrane potential ratio readout (active if shifted either direction beyond buffer ±3SD; no single direction) at 10 µM; 2,400 compounds, 4% hits; AID 493222;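 note: parental cells lack the transporter so any hit is non-specific; ratio is peak minus trough fluorescence over baseline after EC90 choline challenge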
Active calls of the source: *; i = inactive; x = no result shown.

SMILES	ANO1 block	PKA-R1A act	ANO1 activ	PKA-R2B activ	CHT PAM	CHT inh	CHT inh conf	HEK293 CHT ctr
CCN1CCN(C(=O)C(C)Nc2cc(Cl)c(OC)cc2OC)CC1 (centres undefined)	i	1	i	-2	i	i	x	x
CCOc1ccc(N2C(=O)C(C)CNC2=S)cc1 (centres undefined)	x	-2	i	-9	x	x	x	x
Cc1cc(-n2cnnn2)cc(C)c1S(=O)(=O)N(C)c1ccccc1	i	-3	i	-8	i	i	x	x
CCOC(=O)C1CCN(C(=O)CN(c2ccc(Cl)c(C(F)(F)F)c2)S(C)(=O)=O)CC1	i	0	i	-8	i	-6.4*	i	i
Cc1ccc(C(=O)CSc2nc3ccccc3c(=O)[nH]2)cc1C	i	-9	i	9	i	i	x	x
O=C(N1CCOCC1)N(CCN1CCOCC1)Cc1cccc2ccccc12	i	7	i	1	i	i	x	x
CCN(CC)C(=O)CSc1nc2ccc(NC(=O)CSc3nccn3C)cc2s1	i	7	i	-2	i	-9.6*	25%*	i
Cc1nnc(SCc2ccc(F)cc2)n1NC/C=C/c1ccccc1	i	-9	i	-7	i	-7.1*	i	i
CCCN(CCC)c1nc(N(CCC)CCC)[nH]c(=O)n1	i	-1	i	1	i	-5.1*	64%*	i
CCN(CC(=O)NCc1ccc(Cl)cc1)C(=O)CN1C(=O)NC(CC)(c2ccccc2)C1=O (centres undefined)	i	-3	i	7	i	i	x	x
Cc1nn(C)cc1CN(C)S(=O)(=O)c1cccc([N+](=O)[O-])c1	i	2	i	7	i	i	x	x
Cc1cccc(C(=O)N[C@H](C(=O)Nc2ccc(C)c(S(=O)(=O)N3CCOCC3)c2)C(C)C)c1	x	-8	i	-7	x	x	x	x
Cc1ccccc1NC(=O)N1CCc2ccccc2C1	i	-1	i	5	i	-5.6*	i	i
O=C(CCCSc1nc2ccccc2[nH]1)N1CCN(c2ccccc2)CC1	i	-2	i	0	i	-5*	58%*	i
CCc1c(C2(O)CCCCC2)[nH]c2cc(C(F)(F)F)ccc12	100*	-9	i	-7	i	-5.7*	53%*	i
O=C(NCc1ccccc1)c1ccc(Cl)cc1	i	x	x	x	i	i	x	x
CSCCC(NC(=O)c1ccccc1Cl)C(=O)NCCc1ccccn1 (centres undefined)	x	4	i	3	x	x	x	x
CCOCCCn1cc(C(=O)c2cc(Br)ccc2O)cc(C#N)c1=O	i	-6	i	-3	i	i	x	x
Cn1ncc2c(NCc3cccc(C(F)(F)F)c3)c(C(=O)O)cnc21	i	x	x	x	i	i	x	x
Cc1ccc(N=Cc2cc(Cc3ccccc3Cl)cc([N+](=O)[O-])c2O)c(O)c1	i	13	i	1	i	-7.8*	64%*	i
O=C(CNC(=O)c1ccc(Br)o1)NNC(=O)c1ccccc1F	i	0	i	-5	i	i	x	x
O=C(Cc1ccc(F)cc1)c1ccc(O)cc1O	i	2	i	10	i	i	x	x
O=C(N/N=C/c1cccs1)c1cccc(S(=O)(=O)Nc2ccc(Cl)cc2)c1	i	-2	i	10	i	-5.5*	i	i
CCc1nnc(NS(=O)(=O)c2ccc(NC(=O)c3ccc(Br)cc3)cc2)s1	i	9	i	-4	i	-6.7*	36%*	i
O=C(CCNS(=O)(=O)c1ccc(OC(F)(F)F)cc1)NC1CC1	x	-14	i	3	x	x	x	x
SMILES	ANO1 block	PKA-R1A act	ANO1 activ	PKA-R2B activ	CHT PAM	CHT inh	CHT inh conf	HEK293 CHT ctr
O=C(Nc1cccnc1)c1ccc(COc2ccccc2Br)o1	i	0	i	5	i	-5.7*	55%*	i
CC1CCCC(C)N1CCCNC(=O)c1ccc2c(c1)NC(=O)c1ccccc1S2 (centres undefined)	i	-2	i	-3	i	-5.2*	40%*	i
CCn1nc(C)c(CNC(=O)c2cc(COc3ccc(C)nc3)on2)c1C	i	11	i	14	i	i	x	x
C=CCNS(=O)(=O)c1ccc(N2C(=O)c3ccccc3C2=O)cc1	i	9	i	1	i	-6.5*	63%*	i
Cc1ccccc1C(=O)NNC(=S)NC(=O)c1ccccc1	i	-7	i	1	i	-8.4*	47%*	i
COc1ccc(NC(=O)CCNS(=O)(=O)c2ccc3c(c2)CC(C)N3C(=O)C2CC2)cc1 (centres undefined)	i	-4	i	9	i	i	x	x
CC(=O)c1ccc(S(=O)(=O)N(C)C(C)CCc2ccco2)cc1 (centres undefined)	i	-5	i	-6	i	-5.6*	71%*	i
CCOC(=O)c1cccc(NC(=O)CCS(=O)(=O)c2cccc3nsnc23)c1	i	-3	i	-4	i	-8.3*	36%*	i
COc1cc(-c2nnc(SC/C=C/c3ccccc3)n2N)cc(OC)c1OC	i	-6	i	-7	i	-5.2*	67%*	i
Nc1c2c(nc3ccccc13)CCCC2=O	i	0	i	1	i	i	x	x
Cc1cc(NC(=O)c2ccc(S(=O)(=O)N3CCOCC3)cc2)nc2c1c(=O)oc1ccccc12	i	x	x	x	i	i	x	x
O=C(NCc1ccc2c(c1)OCO2)c1ccc2c(c1)N(Cc1c(F)cccc1Cl)C(=O)CS2	i	-3	i	2	i	i	x	x
O=C(CSc1nn(-c2ccc(F)cc2)c(=S)s1)NCC1CCCO1 (centres undefined)	i	-18	i	-6	i	-5.4*	i	i
CC(C)OP(=O)(OC(C)C)C(Nc1ccc([N+](=O)[O-])cc1)c1cccc([N+](=O)[O-])c1 (centres undefined)	i	-12	i	-8	i	i	x	x

Screening results from PubChem.
